Test results published in PubChem BioAssay (EPA / NIEHS).
Activity calls are given as the source filed them. Rule for the calls: active = hit-call score of the fitted dose curve at least 0.9, where 1 is the maximum; inactive = score below 0.9.

How the values were obtained:
Settings in all cases: mRNA level, 48 h; actives raise or lower the signal
CYP2E1 (gene 1571) = assay: LTEA_HepaRG_CYP2E1: Life Technologies and Expression Analysis (LTEA) Assay for CYP2E1 using HepaRG (AID 2283485)
Outline: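 HepaRG cells in serum-free induction medium exposed 48 h to test chemicals, 8 half-log concentrations up to 100 uM in 0.5% DMSO, duplicate. CYP2E1 mRNA by qRT-PCR, normalized to ACTB, GAPDH, POLR2A; bidirectional fit versus DMSO.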

CYP4A11 (gene 1579) = assay: LTEA_HepaRG_CYP4A11: Life Technologies and Expression Analysis (LTEA) Assay for CYP4A11 using HepaRG (AID 2283486)
Outline: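 Differentiated HepaRG cells, 48 h after plating, exposed in duplicate for 48 h to 8 half-log concentrations up to 100 uM in 0.5% DMSO in serum-free induction medium. CYP4A11 mRNA measured by TaqMan qRT-PCR, normalized to ACTB, GAPDH and POLR2A.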

[1] = read-out: Cytochrome P450 3A4 (Homo sapiens) (UniProt P08684); assay: LTEA_HepaRG_CYP3A4: Life Technologies and Expression Analysis (LTEA) Assay for CYP3A4 using HepaRG (AID 2283487)
Outline: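 CYP3A4 transcript measured by TaqMan qRT-PCR and normalized to three housekeeping genes after 48 h chemical exposure of human HepaRG cells. Top concentration 100 uM, half-log steps, 0.5% DMSO vehicle; gain or loss fitted against DMSO baseline.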

[2] = read-out: DNA damage-inducible transcript 3 (DDIT3), DDIT3 (gene 1649); assay: LTEA_HepaRG_DDIT3: Life Technologies and Expression Analysis (LTEA) Assay for DNA damage-inducible transcript 3 (DDIT3) using HepaRG (AID 2283488)
Outline: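 Differentiated human HepaRG cells in serum-free induction medium were exposed in duplicate for 48 h to 8 concentrations (top 100 uM, half-log steps, 0.5% DMSO). DDIT3 mRNA measured by TaqMan qRT-PCR, normalized to ACTB/GAPDH/POLR2A; bidirectional fit versus DMSO.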

[3] = read-out: Pro-epidermal growth factor (Homo sapiens) (UniProt P01133); assay: LTEA_HepaRG_EGF: Life Technologies and Expression Analysis (LTEA) Assay for Epidermal growth factor (EGF) using HepaRG (AID 2283489)
Outline: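 HepaRG cells (~100,000/well, 48 h pre-culture) exposed in duplicate for 48 h in serum-free induction medium to 8 half-log concentrations up to 100 uM in 0.5% DMSO. EGF mRNA by qRT-PCR, normalized to ACTB/GAPDH/POLR2A; bidirectional fit versus DMSO.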

[4] = read-out: Early growth response protein 1 (EGR1) transcription factor, EGR1 (gene 1958); assay: LTEA_HepaRG_EGR1: Life Technologies and Expression Analysis (LTEA) Assay for Early growth response protein 1 (EGR1) transcription factor using HepaRG (AID 2283490)
Outline: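 Differentiated HepaRG cells in serum-free induction medium exposed 48 hours, duplicate, to 8 half-log concentrations up to 100 uM in 0.5% DMSO. EGR1 mRNA measured by TaqMan qRT-PCR, normalized to ACTB, GAPDH, POLR2A; bidirectional fit versus DMSO.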

[5] = read-out: Cytochrome P450 3A7 (Homo sapiens) (UniProt P24462); assay: LTEA_HepaRG_CYP3A7: Life Technologies and Expression Analysis (LTEA) Assay for CYP3A7 using HepaRG (AID 2283492)
Outline: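 Differentiated HepaRG cells in serum-free induction medium exposed 48 h in duplicate to 8-point half-log series from 100 uM top in 0.5% DMSO. CYP3A7 mRNA by qRT-PCR, normalized to ACTB/GAPDH/POLR2A, bidirectional fit versus DMSO.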

CYP3A5 (gene 1577) = assay: LTEA_HepaRG_CYP3A5: Life Technologies and Expression Analysis (LTEA) Assay for CYP3A5 using HepaRG (AID 2283493)
Outline: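 Differentiated HepaRG cells in serum-free induction medium were dosed 48 h with test chemicals (8-point half-log series, top 100 uM, 0.5% DMSO, duplicate). CYP3A5 mRNA measured by qRT-PCR, normalized to ACTB, GAPDH, POLR2A; bidirectional fit versus DMSO.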

[6] = read-out: Fatty Acid-Binding Protein 1 (FABP1), FABP1 (gene 2168); assay: LTEA_HepaRG_FABP1: Life Technologies and Expression Analysis (LTEA) Assay for Fatty Acid-Binding Protein 1 (FABP1) using HepaRG (AID 2283494)
Outline: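 Differentiated human HepaRG cells exposed 48 h in serum-free induction medium to eight half-log concentrations up to 100 uM (0.5% DMSO), duplicate. FABP1 mRNA by qRT-PCR, normalised to ACTB, GAPDH, POLR2A; bidirectional fitting against DMSO.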

[7] = read-out: Cytochrome P450 4A22 (Homo sapiens) (UniProt Q5TCH4); assay: LTEA_HepaRG_CYP4A22: Life Technologies and Expression Analysis (LTEA) Assay for Cytochrome P450 4A22 (CYP4A22) using HepaRG (AID 2283495)
Outline: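 Differentiated HepaRG cells in serum-free induction medium exposed 48 h in duplicate to eight half-log concentrations up to 100 uM in 0.5% DMSO. CYP4A22 mRNA quantified by TaqMan qRT-PCR, normalized to ACTB, GAPDH and POLR2A; bidirectional fit versus DMSO.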

[8] = read-out: Cytochrome P450 7A1 (Homo sapiens) (UniProt P22680); assay: LTEA_HepaRG_CYP7A1: Life Technologies and Expression Analysis (LTEA) Assay for Cytochrome P450 7A1 (CYP7A1) using HepaRG (AID 2283496)
Outline: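 Gene expression endpoint in human HepaRG liver cells treated for 48 h with test chemicals (up to 100 uM, 0.5% DMSO). Values come from bidirectional concentration-response fitting versus DMSO.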

[9] = read-out: Glutathione S-Transferase (GSTA2), GSTA2 (gene 2939); assay: LTEA_HepaRG_GSTA2: Life Technologies and Expression Analysis (LTEA) Assay for Glutathione S-Transferase (GSTA2) using HepaRG (AID 2283497)
Outline: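 Differentiated human HepaRG cells were exposed in duplicate for 48 h in serum-free induction medium, 8 points from 100 uM top in half-log steps, 0.5% DMSO. GSTA2 mRNA was measured by TaqMan qRT-PCR, normalized to ACTB, GAPDH and POLR2A; bidirectional fit versus DMSO.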

[10] = read-out: Glutamate-cysteine ligase catalytic (GCLC), GCLC (gene 2729); assay: LTEA_HepaRG_GCLC: Life Technologies and Expression Analysis (LTEA) Assay for Glutamate-cysteine ligase catalytic (GCLC) using HepaRG (AID 2283498)
Outline: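 Differentiated HepaRG cells exposed 48 h in serum-free induction medium, eight-point half-log series topping at 100 uM in 0.5% DMSO, duplicates. GCLC mRNA by qRT-PCR normalized to ACTB, GAPDH and POLR2A, fitted bidirectionally versus DMSO.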

[11] = read-out: growth arrest and DNA damage 45 (GADD45G), GADD45G (gene 10912); assay: LTEA_HepaRG_GADD45G: Life Technologies and Expression Analysis (LTEA) Assay for growth arrest and DNA damage 45 (GADD45G) using HepaRG (AID 2283499)
Outline: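 Differentiated human HepaRG cells, 48 h post-plating, exposed 48 h in serum-free induction medium to 8 half-log concentrations (top 100 uM, 0.5% DMSO) in duplicate. GADD45G mRNA measured by Fluidigm TaqMan qRT-PCR, normalized to ACTB, GAPDH, POLR2A; bidirectional fit versus DMSO.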

[12] = read-out: Glutamate-cysteine ligase regulatory (GCLM), GCLM (gene 2730); assay: LTEA_HepaRG_GCLM: Life Technologies and Expression Analysis (LTEA) Assay for Glutamate-cysteine ligase regulatory (GCLM) using HepaRG (AID 2283500)
Outline: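 Differentiated human HepaRG cells exposed 48 h in serum-free induction medium to 8-point half-log concentrations (top 100 uM, 0.5% DMSO), in duplicate. GCLM mRNA quantified by qRT-PCR, normalized to ACTB, GAPDH, POLR2A; bidirectional fitting versus DMSO.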

[13] = read-out: Glutathione S-transferase M3 (GSTM3), GSTM3 (gene 2947); assay: LTEA_HepaRG_GSTM3: Life Technologies and Expression Analysis (LTEA) Assay for Glutathione S-transferase M3 (GSTM3) using HepaRG (AID 2283501)
Outline: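 Differentiated human HepaRG cells were exposed in duplicate for 48 h in serum-free induction medium, 8 points from 100 uM top in half-log steps, 0.5% DMSO. GSTM3 mRNA was measured by TaqMan qRT-PCR, normalized to ACTB, GAPDH and POLR2A; bidirectional fit versus DMSO.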

[14] = read-out: Heat shock 70 kDa protein 1 (HSPA1A), gene 3303; assay: LTEA_HepaRG_HSPA1A: Life Technologies and Expression Analysis (LTEA) Assay for Heat shock 70 kDa protein 1 (HSPA1A) using HepaRG (AID 2283502)
Outline: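 Differentiated human HepaRG cells in serum-free induction medium were exposed in duplicate for 48 h to eight concentrations (top 100 uM, half-log steps, 0.5% DMSO). HSPA1A mRNA was quantified by qRT-PCR, normalized to ACTB, GAPDH and POLR2A, and fitted bidirectionally against DMSO.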

[15] = read-out: Hypoxia-inducible factor 1-alpha (Homo sapiens) (UniProt Q16665); assay: LTEA_HepaRG_HIF1A: Life Technologies and Expression Analysis (LTEA) Assay for Hypoxia-inducible factor 1 (HIF1A) Trancription factor using HepaRG (AID 2283503)
Outline: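 HepaRG, 48 h exposure, 8-pt half-log series from 100 uM, 0.5% DMSO vehicle, duplicates. Readout: HIF1A transcript by qRT-PCR (Fluidigm array), housekeeping-normalised. Bidirectional curve fit vs DMSO baseline.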

[16] = read-out: 3-Hydroxy-3-Methylglutaryl-CoA Synthase 2 (HMGCS2), HMGCS2 (gene 3158); assay: LTEA_HepaRG_HMGCS2: Life Technologies and Expression Analysis (LTEA) Assay for 3-Hydroxy-3-Methylglutaryl-CoA Synthase 2 (HMGCS2) using HepaRG (AID 2283504)
Outline: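 Human HepaRG cells in serum-free induction medium were exposed in duplicate for 48 h to 8-point half-log series from 100 uM top in 0.5% DMSO. HMGCS2 mRNA measured by TaqMan qRT-PCR, normalised to ACTB, GAPDH, POLR2A; bidirectional fit versus DMSO.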

[17] = read-out: Ezrin (EZR), EZR (gene 7430); assay: LTEA_HepaRG_EZR: Life Technologies and Expression Analysis (LTEA) Assay for Ezrin (EZR) using HepaRG (AID 2283491)
Outline: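 HepaRG, 48 h chemical exposure, 8-pt half-log series from 100 uM, 0.5% DMSO vehicle, duplicates. Read-out: EZR mRNA by TaqMan qRT-PCR (Fluidigm array), housekeeping-normalized; bidirectional curve fit vs DMSO baseline.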

Measured: AC50

Chain of Hypoxia-inducible factor 1-alpha (Homo sapiens) (Q16665 whole entry, looked up): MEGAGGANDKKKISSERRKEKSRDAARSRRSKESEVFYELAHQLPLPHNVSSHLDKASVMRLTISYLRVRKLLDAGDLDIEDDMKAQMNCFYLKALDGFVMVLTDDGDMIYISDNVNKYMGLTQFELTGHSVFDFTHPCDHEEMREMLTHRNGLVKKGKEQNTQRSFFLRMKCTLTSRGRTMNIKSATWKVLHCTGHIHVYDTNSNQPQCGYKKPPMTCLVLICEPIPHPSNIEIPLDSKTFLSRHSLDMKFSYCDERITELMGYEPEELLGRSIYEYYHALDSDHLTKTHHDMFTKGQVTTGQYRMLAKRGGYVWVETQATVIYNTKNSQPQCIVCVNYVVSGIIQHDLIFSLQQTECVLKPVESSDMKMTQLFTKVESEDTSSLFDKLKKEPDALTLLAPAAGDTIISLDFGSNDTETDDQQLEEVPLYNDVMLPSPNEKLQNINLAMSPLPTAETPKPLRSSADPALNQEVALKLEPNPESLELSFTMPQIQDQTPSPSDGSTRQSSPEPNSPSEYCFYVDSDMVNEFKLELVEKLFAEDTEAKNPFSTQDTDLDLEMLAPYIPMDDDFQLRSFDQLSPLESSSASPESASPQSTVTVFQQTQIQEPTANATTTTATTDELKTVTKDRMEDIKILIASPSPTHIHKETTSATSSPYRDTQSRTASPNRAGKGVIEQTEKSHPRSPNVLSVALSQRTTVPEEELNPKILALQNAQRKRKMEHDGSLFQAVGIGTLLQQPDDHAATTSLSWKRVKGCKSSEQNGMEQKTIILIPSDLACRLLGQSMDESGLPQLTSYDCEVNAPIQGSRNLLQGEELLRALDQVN
Chain of Cytochrome P450 3A7 (Homo sapiens) (P24462 whole entry, looked up): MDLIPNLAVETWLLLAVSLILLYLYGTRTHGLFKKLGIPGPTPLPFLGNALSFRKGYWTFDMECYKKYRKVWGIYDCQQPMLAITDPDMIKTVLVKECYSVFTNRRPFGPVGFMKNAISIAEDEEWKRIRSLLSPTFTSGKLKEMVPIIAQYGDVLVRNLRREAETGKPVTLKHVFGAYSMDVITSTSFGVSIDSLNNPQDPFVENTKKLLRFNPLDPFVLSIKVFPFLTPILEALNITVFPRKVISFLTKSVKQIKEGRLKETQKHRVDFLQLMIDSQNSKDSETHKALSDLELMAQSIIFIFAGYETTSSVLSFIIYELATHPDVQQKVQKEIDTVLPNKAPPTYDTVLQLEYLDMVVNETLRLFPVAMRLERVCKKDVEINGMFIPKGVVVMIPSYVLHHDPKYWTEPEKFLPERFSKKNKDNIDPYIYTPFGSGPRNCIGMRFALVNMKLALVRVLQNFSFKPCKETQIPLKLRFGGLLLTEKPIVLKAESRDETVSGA
Chain of Cytochrome P450 3A4 (Homo sapiens) (P08684 whole entry, looked up): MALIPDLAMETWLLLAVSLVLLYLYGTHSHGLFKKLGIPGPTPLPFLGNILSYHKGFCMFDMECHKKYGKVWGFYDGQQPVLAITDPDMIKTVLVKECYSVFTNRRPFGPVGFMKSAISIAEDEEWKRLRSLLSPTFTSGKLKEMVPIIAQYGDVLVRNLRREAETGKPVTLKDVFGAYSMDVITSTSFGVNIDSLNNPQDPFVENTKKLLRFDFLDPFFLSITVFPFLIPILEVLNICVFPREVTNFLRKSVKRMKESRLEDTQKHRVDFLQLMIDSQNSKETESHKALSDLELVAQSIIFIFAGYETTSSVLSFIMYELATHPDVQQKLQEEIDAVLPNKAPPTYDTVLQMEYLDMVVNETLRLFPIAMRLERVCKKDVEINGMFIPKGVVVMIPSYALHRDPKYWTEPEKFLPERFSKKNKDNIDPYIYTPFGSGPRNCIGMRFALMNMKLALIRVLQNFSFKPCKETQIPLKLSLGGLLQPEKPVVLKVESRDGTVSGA

CCOP(=S)(OCC)SCSC(C)(C)C
active: CYP2E1 (gene 1571) 28.8 µM | [5] 16.5 µM | CYP3A5 (gene 1577) 2.83 µM | [6] 50 µM | [8] 16.3 µM | [16] 14.7 µM
not listed: [17]
inactive: all other assays above

C=CC(=O)NCNC(=O)C=C
active: CYP2E1 (gene 1571) 50 µM | [6] 50 µM | [7] 24.6 µM | [9] 12.7 µM | [15] 15.6 µM
inactive: all other assays above

CN(C)CCO
inactive: all assays above
